# Reference: PubChem BioAssay AID602127 (Broad Institute, 2011)
# Potency and affinity values are given separately. Activity calls are given as the source filed them.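 The calls were made as follows: active = every repeat test judged active, meaning a falling signal with potency within twice the top valid dose; inconclusive = repeat tests disagree on the call; inactive = every repeat test inactive, including signal moving upward.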
# Target: Cyclin-dependent kinase 2 (Homo sapiens) (UniProt P24941)
# Assay: inhibition of human CDK2/cyclin A – biochemical, cherry-picked samples, selectivity assay for Dyrk1A inhibitor project, dose response (AID 602127)
smiles,measurement,value
COc1ccc2c(c1)[nH]c1c(C)nccc12,outcome,inactive
